Bioassay records: PubChem BioAssay, several laboratories
Jurkat NFkB inh – lowers PMA/ionomycin-induced NF-kB signal in Jurkat cells | 0.53% of 330,000 active | PMA/ionomycin-induced NF-kB luciferase reporter, luminescence | inhibition, % at 4 µM | AID 435003; in the data active means inhibition above about 50%
Gli-Sufu antag – blocks Gli-Sufu signaling in a luciferase reporter | Sufu-KO-LIGHT fibroblasts, Gli luciferase reporter luminescence | inhibition, % at 5 µM | 0.74% of 340,000 active;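 active means inhibition above about 55%, limit read from the data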;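 further: 0% = DMSO-treated cells and 100% = wells with medium but no cells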
697 NFkB inh – inhibitors of the PMA/ionomycin-induced NF-kB reporter in 697 B cells; 697 B-cell NF-kB luciferase reporter, 16 h; 0.33% of 330,000 active; inhibition, % at 4 µM; in the data active means inhibition above about 35%
Mdm2-MdmX inh – inhibitors of human Mdm2/MdmX interaction; inhibition, % at 8 µM; SaOS-2 split-luciferase Mdm2/MdmX complementation, luminescence; O15151+Q00987; 3% of 330,000 active; AID 485346;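 active means inhibition of at least 50% at 8 µM in the primary screen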
Target sequence (O15151 whole entry, looked up): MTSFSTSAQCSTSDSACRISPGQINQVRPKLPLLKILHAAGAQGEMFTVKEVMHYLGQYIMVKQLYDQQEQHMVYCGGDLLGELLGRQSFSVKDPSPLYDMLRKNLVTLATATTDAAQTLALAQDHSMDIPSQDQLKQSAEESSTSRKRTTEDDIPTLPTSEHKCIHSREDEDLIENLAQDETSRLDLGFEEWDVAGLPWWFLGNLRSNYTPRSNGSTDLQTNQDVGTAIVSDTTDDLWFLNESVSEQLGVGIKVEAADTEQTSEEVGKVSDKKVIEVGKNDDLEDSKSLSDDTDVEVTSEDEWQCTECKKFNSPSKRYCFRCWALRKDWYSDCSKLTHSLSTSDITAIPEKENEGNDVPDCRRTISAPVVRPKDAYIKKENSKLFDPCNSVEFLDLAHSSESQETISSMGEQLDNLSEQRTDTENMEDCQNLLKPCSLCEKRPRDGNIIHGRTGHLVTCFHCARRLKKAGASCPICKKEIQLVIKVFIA
Target sequence (Q00987 whole entry, looked up): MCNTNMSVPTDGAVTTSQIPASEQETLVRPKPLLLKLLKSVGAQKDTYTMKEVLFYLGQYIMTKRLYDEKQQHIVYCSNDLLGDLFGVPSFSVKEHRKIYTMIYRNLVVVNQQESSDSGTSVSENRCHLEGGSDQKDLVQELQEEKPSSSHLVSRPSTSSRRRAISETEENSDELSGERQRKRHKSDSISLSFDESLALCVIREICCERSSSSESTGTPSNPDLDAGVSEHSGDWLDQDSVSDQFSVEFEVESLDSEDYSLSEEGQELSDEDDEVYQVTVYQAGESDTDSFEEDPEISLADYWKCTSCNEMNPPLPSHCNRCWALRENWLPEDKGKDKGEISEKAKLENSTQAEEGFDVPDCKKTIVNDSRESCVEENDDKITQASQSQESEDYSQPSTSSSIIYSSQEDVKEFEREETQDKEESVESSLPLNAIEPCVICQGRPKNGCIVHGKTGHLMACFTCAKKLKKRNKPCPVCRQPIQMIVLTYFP
Beta apoptosis – beta cell apoptosis inhibition. INS-1E cytokine-induced death, ATP luminescence, 48 h; percent of positive-control rescue, neutral wells zero. protection from apoptosis, % (no concentration beside the values). 0.8% of 300,000 active. AID 435005;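 active means Every replicate reaches about 75%, or at least half do and their mean reaches it too, limit read from the data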;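 further: 0% = cytokine-treated negative control wells and 100% = positive control rescue; higher means more ATP so stronger rescue from cytokine killing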
Mdm2-MdmX conf – human Mdm2/MdmX binding inhibition, confirmed; inhibition, % at 8 µM; luminescent assay; 55% of 10,000 active; shares compounds with Mdm2-MdmX inh; AID 489028; in the data active means inhibition above about 40%
FLuc counter – counter-screen for Mdm2/MdmX inhibitors: full-length luciferase; SaOS-2 full-length luciferase counterscreen, luminescence; inhibition, % at 8 µM; 77% of 6,200 active; shares compounds with Mdm2-MdmX inh;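 active means mean inhibition at 8 µM reaching about 37%, which flags the compound as non-specific, limit read from the data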;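 further: p53-null SaOS-2 cells with luciferase driven by a doxycycline-inducible promoter; compound on cells about two nights before reading with doxycycline added after day one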
The depositor's hits bear a star. Sampled rows, rich in hits. Any-hit rate of the full collection: about 4%.

What do the screens show for `CCOC(=O)C1=C(C)N=C2c3ccccc3C(=O)C2C1c1ccc(Cl)cc1` (centres undefined)?
Jurkat NFkB inh: -12.0; Gli-Sufu antag: 10.3; 697 NFkB inh: -8.8; Mdm2-MdmX inh: 50.9*; Beta apoptosis: -12.8; Mdm2-MdmX conf: 23.9

How did CCCCc1cc(=O)oc2cc(C)cc(OCC(=O)N3C[C@H]4C[C@@H](C3)c3cccc(=O)n3C4)c12 do in these assays?
Jurkat NFkB inh: 6.8; Gli-Sufu antag: 13.4; 697 NFkB inh: -13.0; Mdm2-MdmX inh: 5.8; Beta apoptosis: -0.8

What do the screens show for `Cc1ccc(Cl)c(NC(=O)COC(=O)c2ccccc2C(=O)c2ccc(Cl)c([N+](=O)[O-])c2)c1Cl`?
Gli-Sufu antag: 10.5; Beta apoptosis: -1.5

How did O=C1C=C(Nc2ccccc2)c2ccccc2C1=O do in these assays?
Jurkat NFkB inh: 14.2; Gli-Sufu antag: -13.8; 697 NFkB inh: -14.3; Mdm2-MdmX inh: 52.7*; Mdm2-MdmX conf: 30.2

Results for CC(=O)c1ccc(-c2ccc(C(=O)NCC(c3ccco3)N(C)C)o2)cc1 (centres undefined) ?
Jurkat NFkB inh: -10.1; Gli-Sufu antag: -69.2; 697 NFkB inh: -72.5; Mdm2-MdmX inh: -25.8; Beta apoptosis: 4.9

Results for CCOC(=O)c1c(CSc2ccc(CC)cc2)oc2ccc(O)c(CN(C)C)c12 ?
Jurkat NFkB inh: 49.7; Gli-Sufu antag: 45.5; 697 NFkB inh: -49.6; Mdm2-MdmX inh: 86.0*; Beta apoptosis: 4.0; Mdm2-MdmX conf: 44.1*; FLuc counter: 62.8*

Results for CCOC(=O)c1c(C)oc2ccc(O)c(CN(C)C)c12 ?
Jurkat NFkB inh: -4.8; Gli-Sufu antag: 0.5; 697 NFkB inh: -10.5; Mdm2-MdmX inh: 24.6; Beta apoptosis: 0.8

Results for O=C1C=CC(=C(c2ccc(O)cc2)c2ccc(O)cc2)C=C1 ?
Jurkat NFkB inh: -9.8; Gli-Sufu antag: 1.5; 697 NFkB inh: -146.9; Mdm2-MdmX inh: 90.6*; Beta apoptosis: -5.0; Mdm2-MdmX conf: 70.2*; FLuc counter: 45.4*

What do the screens show for `C#CCOCCOCCOCCNc1nc(N2CCN(C(=O)CCCCCCCCCCNC(=O)[C@H]([C@@H](C)CC)n3cc(CCCCCN)nn3)CC2)nc(N2CCN(C(=O)CCCCCCCCCCNC(=O)[C@@H]([C@H](C)CC)n3cc(CCCCCN)nn3)CC2)n1`?
Jurkat NFkB inh: 46.8; 697 NFkB inh: -35.1; Mdm2-MdmX inh: 100.3*; Beta apoptosis: 114.8*; Mdm2-MdmX conf: 63.0*; FLuc counter: 1.3

What do the screens show for `Cc1[nH]c2ccccc2c1CCNC(=O)c1ccc2c(c1[N+](=O)[O-])C(=O)c1ccccc1C2=O`?
Jurkat NFkB inh: -3.3; Gli-Sufu antag: -0.5; 697 NFkB inh: -22.3; Mdm2-MdmX inh: 68.8*; Beta apoptosis: 9.6; Mdm2-MdmX conf: 20.4

What do the screens show for `NC1=NC[C@H](Cc2ccccc2)N1CCc1cc(C(F)(F)F)cc(C(F)(F)F)c1`?
Jurkat NFkB inh: 4.1; Gli-Sufu antag: 23.9; 697 NFkB inh: 0.0; Mdm2-MdmX inh: 63.2*; Beta apoptosis: 8.6; Mdm2-MdmX conf: 24.4

What do the screens show for `COc1ccc(NC(=O)c2cc(CN3C(=O)c4ccccc4C3=O)ccc2OC)cn1`?
Jurkat NFkB inh: 7.8; Gli-Sufu antag: -3.3; 697 NFkB inh: 1.2; Mdm2-MdmX inh: 52.9*; Beta apoptosis: -3.2; Mdm2-MdmX conf: 9.2

How did NC(N)=N/N=C/c1ccc(OCc2ccccc2)c(OCc2ccccc2)c1 do in these assays?
Jurkat NFkB inh: 14.4; Gli-Sufu antag: -5.5; 697 NFkB inh: -5.9; Mdm2-MdmX inh: 96.3*; Beta apoptosis: 9.2; Mdm2-MdmX conf: 67.2*; FLuc counter: 65.4*

How did COc1ccc(-n2nc(C(=O)NCC(=O)N3CC(C)CC(C)C3)c3ccccc3c2=O)cc1 (centres undefined) do in these assays?
Jurkat NFkB inh: -1.5; Gli-Sufu antag: 4.3; 697 NFkB inh: -9.5; Mdm2-MdmX inh: -10.9; Beta apoptosis: 1.4

What do the screens show for `Cc1ccc(S(=O)(=O)N2CCCCC2)cc1NC(=O)Cn1cc(C(F)(F)F)ccc1=O`?
Jurkat NFkB inh: 2.6; Gli-Sufu antag: -3.4; 697 NFkB inh: 5.6; Mdm2-MdmX inh: -10.3

How did Cc1ccc(-c2csc3ncnc(SCC(=O)O)c23)cc1 do in these assays?
Jurkat NFkB inh: -4.6; Gli-Sufu antag: 2.1; 697 NFkB inh: 22.1; Mdm2-MdmX inh: 12.2; Beta apoptosis: -1.7

How did CC1=CC(=O)C(C(C)=Nc2ccccc2Cl)C(=O)O1 (centres undefined) do in these assays?
Jurkat NFkB inh: -4.3; Gli-Sufu antag: 0.5; 697 NFkB inh: -1.0; Mdm2-MdmX inh: -5.8; Beta apoptosis: -8.9

Results for C=C1c2nc3ccccc3n2C=C(c2ccc(C)cc2)N1c1ccccc1 ?
Gli-Sufu antag: 3.3

What do the screens show for `COc1cc2c(cc1OC)C(c1cc(Br)ccc1F)N(C(=O)CCl)CC2` (centres undefined)?
Jurkat NFkB inh: 41.5; Gli-Sufu antag: 6.7; 697 NFkB inh: -33.1; Mdm2-MdmX inh: 100.3*; Beta apoptosis: 7.3; Mdm2-MdmX conf: 73.0*; FLuc counter: 55.5*

Results for O=C(Nc1ccc(Oc2ccc(NC(=O)Nc3ccccc3Cl)cc2)cc1)Nc1ccccc1Cl ?
Jurkat NFkB inh: 8.0; Gli-Sufu antag: 5.7; 697 NFkB inh: -206.9; Mdm2-MdmX inh: 54.0*; Beta apoptosis: 53.7; Mdm2-MdmX conf: 40.5*; FLuc counter: 47.0*

Results for CS(=O)(=O)c1ccc(-c2nnc(NC(=O)c3cccc(N4C(=O)CCC4=O)c3)o2)cc1 ?
Jurkat NFkB inh: 9.3; Gli-Sufu antag: -10.2; 697 NFkB inh: 8.4; Mdm2-MdmX inh: 15.6

Results for CCOc1ccc(-c2nnc(N3CCCCC3)c3ccccc23)cc1 ?
Jurkat NFkB inh: -11.1; Gli-Sufu antag: 21.7; 697 NFkB inh: -18.4; Mdm2-MdmX inh: 62.2*; Beta apoptosis: 10.0; Mdm2-MdmX conf: -1.6

How did Cc1cc(C)c2nc(N(CCCN(C)C)C(=O)c3ccc4c(c3)CCCC4)sc2c1 do in these assays?
Jurkat NFkB inh: 12.5; Gli-Sufu antag: 21.3; 697 NFkB inh: 2.4; Mdm2-MdmX inh: 76.6*; Mdm2-MdmX conf: 34.1

Results for Cc1sc2ncnc(N3CCC(C(=O)N(C)CC(=O)Nc4ccc(Cl)c(C(F)(F)F)c4)CC3)c2c1C ?
Jurkat NFkB inh: 10.1; Gli-Sufu antag: 7.8; 697 NFkB inh: 11.7; Mdm2-MdmX inh: 80.8*; Mdm2-MdmX conf: 54.7*; FLuc counter: 29.0

What do the screens show for `CCOC(=O)Cn1c2ccc(OC)cc2c2nc3ccccc3nc21`?
Jurkat NFkB inh: -5.0; Gli-Sufu antag: 7.2; 697 NFkB inh: -27.3; Mdm2-MdmX inh: 70.4*; Mdm2-MdmX conf: 25.4
